# Bioassay records (PubChem)
# Compounds with a hit are over-represented: about 9% of the library has one in this group of screens.
# HPGD block – blocks human HPGD enzyme activity. P15428. purified HPGD, NADH fluorescence kinetic, PGE2 substrate. Potency, µM, for inactives: top-dose activity change, negative = inhibition, most hits filed as inhibitors. hit rate 4.3% among 150,000. AID 894; active = well fitted inhibition curve with a large enough effect, not every such curve was filed as active; inconclusive = small, poorly fitted or top-dose-only effect, or another doubt; inactive = no such curve, though single readings can be large or run the other way; also: % is scaled to controls: 0 for no effect and ±100 for the full control effect
# Target sequence (P15428 whole entry, looked up): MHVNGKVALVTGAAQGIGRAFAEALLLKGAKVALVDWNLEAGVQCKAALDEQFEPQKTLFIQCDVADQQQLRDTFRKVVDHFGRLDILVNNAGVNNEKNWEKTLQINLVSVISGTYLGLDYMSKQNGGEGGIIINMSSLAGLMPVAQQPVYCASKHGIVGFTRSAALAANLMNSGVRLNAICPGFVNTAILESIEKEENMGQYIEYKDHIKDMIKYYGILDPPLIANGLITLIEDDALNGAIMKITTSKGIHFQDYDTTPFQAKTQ
#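 20 nM HPGD preincubated 15 min at room temperature with compound in 50 mM Tris-HCl pH 8, 0.01% Tween 20. Started with 1 mM NAD+ and 30 uM prostaglandin E2; NADH fluorescence (360/450 nm) read 5 times over 30-s intervals, last minus first.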
# HTT ATP protect – Huntington cell model cytoprotection by ATP luminescence. PC12 HTT-Q103 induced, cytoprotection, ATP luminescence, 40 h. Potency, µM (series often up to 56.4 µM), inactives show cytoprotection (ATP increase), actives largely listed as activators. hit rate 0.14% among 230,000; also: % of control where 0% means no effect; nearly all actives have a fitted effect of over 45% in size
#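 Compounds were screened for protection of PC12 cells against cell death after tebufenozide induction (100 nM final) of mutant Huntingtin exon 1 (Q103) fused to GFP.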
# HttQ103 aggreg – mutant huntingtin aggregation inhibition; PC12 HttQ103-GFP aggregates, Acumen cytometry, 40 h; Potency, µM (titrated, usually from 46.1 µM), inactives show at the top dose activity change, negative = inhibition, usual class: inhibitors; hit rate 1.1% among 220,000; AID 1688; also: % is scaled to controls: 0 for no effect and ±100 for the full control effect; nearly all actives have a fitted effect of over 60% in size
#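 Steps: seed 1500 PC12 HTTQ103-GFP cells/well; add tebufenozide, 100 nM final; add compound titration; add ATPLite reagent; quantify GFP aggregates by laser scanning cytometry.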
# ALDH1A1 inh – blocks purified human ALDH1A1 activity; P00352; Purified ALDH1A1, NADH fluorescence, propionaldehyde substrate; Potency, µM (titrated, usually from 75.3 µM), for the others: top-dose activity, negative = inhibition, actives largely listed as inhibitors; hit rate 7.3% among 220,000; AID 1030; active = well fitted inhibition curve with a large enough effect, not every such curve was filed as active; inconclusive = small, poorly fitted or top-dose-only effect, or another doubt; inactive = no such curve, though single readings can be large or run the other way;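 also: plate controls were no enzyme wells and a reference inhibitor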
# Target sequence (P00352 whole entry, looked up): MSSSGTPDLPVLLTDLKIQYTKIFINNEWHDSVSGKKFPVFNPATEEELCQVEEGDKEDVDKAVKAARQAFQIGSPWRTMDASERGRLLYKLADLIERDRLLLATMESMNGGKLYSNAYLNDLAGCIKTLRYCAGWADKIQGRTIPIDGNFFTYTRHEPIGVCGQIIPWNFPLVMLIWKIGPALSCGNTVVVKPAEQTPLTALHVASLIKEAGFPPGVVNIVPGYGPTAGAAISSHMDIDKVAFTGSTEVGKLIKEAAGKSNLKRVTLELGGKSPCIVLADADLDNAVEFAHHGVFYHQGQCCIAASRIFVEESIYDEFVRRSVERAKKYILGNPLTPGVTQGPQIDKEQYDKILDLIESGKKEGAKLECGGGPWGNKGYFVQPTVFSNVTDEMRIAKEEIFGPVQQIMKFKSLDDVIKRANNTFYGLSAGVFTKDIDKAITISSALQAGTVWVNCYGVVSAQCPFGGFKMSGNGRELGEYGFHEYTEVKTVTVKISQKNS
# KinaseGlo FLuc – counter-screen: inhibitors of Kinase-Glo firefly luciferase. Potency, µM (series often up to 38.3 µM), for the others: at the highest dose activity change, negative = inhibition, usual class: inhibitors. Kinase-Glo luciferase, ATP luminescence, 8 min. hit rate 0.28% among 200,000. Q27757; also: % is scaled to controls: 0 for no effect and ±100 for the full control effect; nearly all actives have a fitted effect of over 60% in size
#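 Light output from Kinase-Glo luciferase with luciferin and 10 uM ATP in 50 mM imidazole pH 7.2, KCl, MgCl2, Tween 20, BSA; compound pin-delivered, 8-min ambient incubation, then luminescence read.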
# LMNA splice mod – modulators of lamin A splicing; HeLa LMNA splicing GFP/RFP minigene ratio, 48 h; hit rate 0.01% among 200,000; Potency, µM (doses to about 46.1 µM), for inactives: at the top dose ratio change, negative = inhibition, usual class: inhibitors; AID 1487; active = well fitted inhibition curve with a large enough effect in the signal ratio, with a control signal flat, not every such curve was filed as active; inconclusive = small, poorly fitted or top-dose-only effect, or effect the other way, or a change in a side signal; the % refers to the signal ratio; also: % is scaled to controls: 0 for no effect and ±100 for the full control effect
#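 Read-out is the ratio of GFP to DsRed2 object intensity, acquired by 488 nm laser-scanning cytometry on HeLa lamin A-EGFP minigene reporter cells. Compound incubation 48 hrs at 37 °C in Opti-MEM with 2% FBS; DMSO 0.5% final.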
# Starred values were filed as active, the others as inactive; u = inconclusive; x = no result given; [ ] = remark or other dose. Unless noted, calls follow the shape of the dose curve; as a rule, active = well fitted curve in the direction sought with a large enough effect; inconclusive = small, poorly fitted or top-dose-only effect, or another doubt; inactive = no such curve, though single readings can be large; an effect the other way counts as inactive or inconclusive. Potency is read from the fitted curve at half-maximal effect.
SMILES,HPGD block,HTT ATP protect,HttQ103 aggreg,ALDH1A1 inh,KinaseGlo FLuc,LMNA splice mod
COCCNC(=O)/C(C#N)=C/c1ccc(N2CCOCC2)o1,u,x,u,31.6µM*,-0.1%,-4.7%
O=C(Nc1ccncc1)c1ccc2c(c1)C(=O)N(C1CCCCC1)C2=O,-11.1%,-15.4%,-6.7%,7.08µM*,-1.4%,u
O=C(CN1C(=O)C2C3C=CC(C3)C2C1=O)Nc1ccc(C(=O)O)cc1 (configuration not stated),-10.9%,16.3%,10.1%,7.5%,1.0%,6.2%
OC(CNc1ccccc1)COc1ccc(OCC(O)CNc2ccccc2)cc1 (configuration not stated),-16.2%,-74.7%,11.2µM*,4.1%,-5.4%,u
CCOc1cccc(CNc2ccc(O)cc2)c1OCc1ccc(Cl)cc1Cl,-7.1%,13.9%,u,22.4µM*,-3.1%,u
COc1ccc(C2C(=O)N(C3CCCCCC3)CC(=O)N2Cc2ccccc2)cc1OC (configuration not stated),-2.1%,-18.3%,0.2%,-11.9%,-1.1%,3.0%
O=C(/C=C/c1ccco1)N1CCN(c2ccc(F)cc2)CC1,x,-1.1%[10 µM],9.6%[9.22 µM],x,x,x
CC(=O)N(Cc1ccc(F)cc1)C1=C(NCc2ccccc2)C(=O)c2ccccc2C1=O,-7.7%,-97.5%,8.91µM*,2.2%,17.1%,u
Cc1ccc(C2(CCNCc3ccc(N(C)C)cc3)CCOC(C(C)C)C2)cc1 (configuration not stated),x,-1.2%[10 µM],8.0%,25.1µM*,-3.1%,0.5%[46 µM]
C[C@@H](C(=O)Nc1ccc2ccccc2c1)[C@@H]1C[C@@]1(C)[C@@H](NS(=O)(=O)c1ccccc1)c1ccccc1,-7.7%,13.2%,x,-2.0%,1.1%,x
CCN(CC)S(=O)(=O)c1ccc(NS(=O)(=O)c2cccs2)cc1,x,-5.3%,-6.4%,u,5.0%,x
Cc1ccc(/C=N/c2sc(Cc3ccccc3)c(C)c2C(N)=O)o1,-4.6%,x,-6.1%,u,-2.8%,0.5%
CN(C)c1ccc(/C=N/N2C(=S)SC(C)(C)C2N(O)C(=O)Nc2ccc([N+](=O)[O-])cc2)cc1 (configuration not stated),-11.8%,-25.5%,-31.2%,12.6µM*,-5.2%,-11.6%
Cc1ccc(-n2cc(CN3CCC(CO)(Cc4cccc(C(F)(F)F)c4)CC3)cn2)cc1,x,-4.6%[10 µM],8.3%[9.22 µM],0.3%,x,x
CCOc1ccc(C(=S)NC2CCCCC2)cc1,14.1µM*,-47.5%,-2.6%,8.91µM*,-5.1%,-3.2%
CCN1CCOC(CC(=O)Nc2cccc([N+](=O)[O-])c2)C1=O (configuration not stated),x,5.6%[10 µM],27.2%[9.22 µM],x,x,x
Cc1cc(C)nc(N2CCN(c3nnnn3-c3ccccc3)CC2)n1,-6.0%,5.0%,-4.6%,22.4µM*,-2.3%,-5.5%
COc1ccc(C2CC(=O)c3ccc(OC)cc3O2)cc1 (configuration not stated),-11.6%,x,x,-2.4%,-4.2%,-6.1%
O=C(Nc1ccc(N2CCCC2)c(Cl)c1)c1ccccc1[N+](=O)[O-],-24.2%,19.6%[10 µM],-4.5%,u,0.4%,-8.2%
S=C(NCc1ccco1)N1CCOCC1,x,-16.4%,8.3%,u,0.1%,5.0%[46 µM]
N=C(N)SCCON1C(=O)c2ccccc2C1=O,-13.9%,-7.5%[10 µM],x,-3.4%[13.5 µM],-2.7%[7.66 µM],x
Cc1cc(NC(=O)c2c(F)cccc2Cl)n(-c2nc3ccccc3[nH]2)n1,-23.5%,-40.2%,u,u,-3.1%,-17.3%
COc1ccc(CNC(=O)c2c(F)c(F)c(F)c(F)c2F)cc1,-13.7%,2.1%[10 µM],7.7%,-3.6%,5.1%,u
Cn1cc(Br)c(C(=O)Nc2ncc(Br)s2)n1,x,-25.6%[1.9 µM],1.6%[9.22 µM],-11.6%,-10.9%,u
Cc1ccc(-c2nc3s/c(=C\c4ccco4)c(=O)n3n2)cc1,-7.3%,-12.4%,12.8%,5.7%,-11.2%,u
SMILES,HPGD block,HTT ATP protect,HttQ103 aggreg,ALDH1A1 inh,KinaseGlo FLuc,LMNA splice mod
CCOc1ccc(-c2nc(Cn3c(=O)cc(C)c4c(C)nn(-c5ccccc5)c43)c(C)o2)cc1,x,x,x,x,x,-2.5%[46 µM]
O=C1c2ccccc2COc2ccc(O)cc21,-11.7%,2.8%,-11.0%,u,-5.9%,3.6%
Cc1cc2n(n1)C(c1cn(-c3ccccc3)nc1C)Nc1ccccc1-2 (configuration not stated),u,-11.7%[10 µM],-7.5%,u,3.2%,5.1%
COc1ccc(CCN2C(=O)C(O)=C(C(=O)c3ccco3)C2c2cccs2)cc1OC (configuration not stated),-18.1%,-2.3%[10 µM],-12.7%,7.94µM*,-6.6%,1.0%
CCCCCC(=O)N(O)C1CC(=O)N(c2ccccc2)C1=O (configuration not stated),15.8µM*,-40.4%,u,0.794µM*,-0.5%,u
CCN1/C(=C\C(C)=O)Sc2ccc(OC)cc21,-4.3%,-11.9%,-2.1%,3.4%,-2.8%,26.4%
Cc1cccc(N2CCN(C3=NC(=O)C(=C4CCCCC4)S3)CC2)c1,-5.6%,9.0%[10 µM],u,6.31µM*,13.9%,u
O=C(Nc1cccc(OC(F)(F)F)c1)c1ccc(Br)o1,25.1µM*,-7.0%,u,22.4µM*,-2.4%,u
CCN(CC)c1ccc(-c2nn3c(-c4ccccc4OC)nnc3s2)cc1,u,-77.6%,u,u,8.5%,u
CN(C)c1ccc(CN2CCC(C(N)=O)CC2)cc1,x,-2.7%[10 µM],-6.6%[9.22 µM],u,8.4%,1.1%[46 µM]
CC(=O)c1ccc(OCC(C)C)c(CC(C(N)=O)C(N)=O)c1,-10.4%,-7.0%,12.7%,9.6%,0.7%,6.0%
CCOc1ccc(/C=N/OCC(=O)Nc2ccc(OCc3ccccc3)cc2)cc1OC,u,-21.0%[10 µM],7.0%,-3.8%,1.0%,u
CC(C)(C)c1ccc(S(=O)(=O)NNC(=O)C2CCN(Cc3cccc(F)c3)CC2)cc1,x,-28.5%,-12.8%,2.24µM*,0.3%,x
NCCCCCCNS(=O)(=O)c1cccc2ccccc12,-26.2%,11.9%,x,12.6µM*,1.6%,x
Cc1cccc(NCc2ccccc2O)c1,22.4µM*,-10.7%,-6.8%,-29.5%,2.0%,-1.5%
CC(=O)Nc1ccc(/C(C)=N/NC(=O)c2ccc(F)cc2)cc1,-8.3%,8.1%[10 µM],-0.7%,0.7%,4.8%,1.7%
O=C(Nc1cccc(Cl)c1)N1CCCC1,-4.6%,23.4%,-21.9%,17.7%,1.9%,2.6%
Cc1ccccc1COc1ccc(/C(O)=C2/C(=O)C(=O)N(CCCn3ccnc3)C2c2ccco2)cc1 (configuration not stated),-26.5%,-19.8%,-10.1%,11.2µM*,-2.6%,5.8%
Cc1ccc(-n2cc(CNCCN3CCOC3=O)c(-c3cccc(C)c3)n2)cc1,x,-27.2%[10 µM],-8.4%[9.22 µM],7.08µM*,-0.2%,x
Clc1cccc(N/N=C/c2ccc(N3CCOCC3)s2)c1,-28.5%,32.5%[10 µM],4.7%,11.2µM*,1.4%,10.4%
Cc1[nH]n(-c2ccccc2)c(=O)c1/C=N/NC(=O)C(C)C,x,-124.2%,u,25.1µM*,-3.2%,u
